Source: PubChem BioAssay (NCATS)
Results filed as inconclusive are left out. Where a call stands in place of a potency, no number is given. The source made the active and inactive calls. Calls follow the shape of the dose curve; as a rule, active = well fitted curve in the direction sought with a large enough effect; inconclusive = small, poorly fitted or top-dose-only effect, or another doubt; inactive = no such curve, though single readings can be large; an effect the other way counts as inactive or inconclusive.

Legend:
[1] = P-glycoprotein substrates identified in KB-3-1 adenocarcinoma cell line, qHTS therapeutic library screen (AID 1346986); also: nearly all actives have a fitted effect of over 60% in size
In short: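 Viability read by CellTiter-Glo after 72 h compound exposure in dose-response of KB-3-1 and KB-8-5-11 (P-gp-high) cells. Hits needed AC50 < 10 uM, >50% maximum response and curve class -1.1 to -2.4. Cherry-picks retested ± tariquidar, including pcDNA/MDR-19 HEK-293 pair.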

[2] = P-glycoprotein substrates identified in KB-8-5-11 adenocarcinoma cell line, qHTS therapeutic library screen (AID 1346987); also: nearly all actives have a fitted effect of over 65% in size
In short: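 Compounds are pinned in dose-response onto KB-8-5-11 cells (500 cells/well, colchicine-free medium) and left 72 h at 37 degree C. CellTiter-Glo luminescence then yields AC50 values.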

[3] = molecular target: Furin (Homo sapiens) (UniProt P09958); experiment: Furin counterscreen qHTS for Zika virus inhibitors (AID 1347149); also: nearly all actives have a fitted effect of over 70% in size; also: potency is read from the fitted curve at half-maximal effect
Sequence of Furin (Homo sapiens) (P09958 whole entry, looked up): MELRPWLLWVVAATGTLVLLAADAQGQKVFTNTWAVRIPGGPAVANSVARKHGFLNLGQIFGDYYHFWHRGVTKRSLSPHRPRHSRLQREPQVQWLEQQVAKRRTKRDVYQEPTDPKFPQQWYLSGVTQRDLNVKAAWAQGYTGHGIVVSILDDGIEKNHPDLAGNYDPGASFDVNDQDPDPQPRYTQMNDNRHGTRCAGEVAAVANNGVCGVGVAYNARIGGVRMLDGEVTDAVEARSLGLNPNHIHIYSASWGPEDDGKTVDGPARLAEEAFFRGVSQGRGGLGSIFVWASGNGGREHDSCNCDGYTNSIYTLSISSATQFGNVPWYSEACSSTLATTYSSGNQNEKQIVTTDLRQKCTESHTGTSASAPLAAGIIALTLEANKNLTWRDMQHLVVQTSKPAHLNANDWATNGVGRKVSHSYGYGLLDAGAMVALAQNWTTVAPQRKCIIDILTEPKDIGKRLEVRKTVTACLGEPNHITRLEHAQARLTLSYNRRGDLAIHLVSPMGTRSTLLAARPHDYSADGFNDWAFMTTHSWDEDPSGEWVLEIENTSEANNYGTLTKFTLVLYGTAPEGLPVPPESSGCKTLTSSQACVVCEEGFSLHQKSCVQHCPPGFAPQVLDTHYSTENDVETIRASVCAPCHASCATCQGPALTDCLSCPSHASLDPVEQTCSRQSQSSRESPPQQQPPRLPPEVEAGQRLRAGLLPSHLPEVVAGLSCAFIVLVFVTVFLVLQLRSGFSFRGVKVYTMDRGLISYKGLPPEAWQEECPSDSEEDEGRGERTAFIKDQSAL
In short: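 Counterscreen measures cleavage of 2 microM BOC-RVRR-AMC, below its ~15 microM Km, by 5 nM full-length human furin at pH 7.0 after a 15-min compound preincubation. Inhibition derives from the 15-min fluorescence increase at 37C.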

[4] = tested on: Zika virus NS2B-NS3 protease (unlinked complex); experiment: Primary screen GU Rhodamine qHTS for Zika virus inhibitors: Unlinked NS2B-NS3 protease assay (AID 1347159); also: potency is read from the fitted curve at half-maximal effect; nearly all actives have a fitted effect of over 60% in size
In short: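 Buffer 10 mM Tris-HCl pH 8.0, 0.01% Tween 20. Unlinked protease 25 nM; compound preincubation 15 min, RT, protected from light. Substrate Rhod110, 1.5 microM; ~15% conversion in 15 min.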

[5] = tested on: Zika virus NS2B-NS3 protease (linked construct); experiment: Primary screen NINDS Rhodamine qHTS for Zika virus inhibitors (AID 1347160); also: potency is read from the fitted curve at half-maximal effect; nearly all actives have a fitted effect of over 55% in size
In short: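 Aprotinin served as in-plate control. Conditions: 25 nM linked NS2B-NS3, pH 8.0 Tris buffer, titrated compounds, 15 min preincubation and 15 min reaction with 1.5 microM Rhod110 substrate at room temperature.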

[6] = Confirmatory screen NINDS Rhodamine qHTS for Zika virus inhibitors (AID 1347161); also: potency is read from the fitted curve at half-maximal effect; nearly all actives have a fitted effect of over 60% in size
In short: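 qHTS dose-response: 25 nM linked protease, pH 8.0 Tris/Tween buffer, cpd titration, 15 min RT preinc, 1.5 microM Rhod110 peptide, 15 min reaction (~15% conversion), Ex480/Em540; 4-parameter Hill fit.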

[7] = tested on: Zika virus NS2B-NS3 protease (linked construct); experiment: 384 well plate NINDS Rhodamine confirmatory qHTS for Zika virus inhibitors (AID 1347164); also: nearly all actives have a fitted effect of over 65% in size; also: potency is read from the fitted curve at half-maximal effect
In short: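 Compounds are incubated about 15 minutes with linked protease (5, 30 or 60 nM final). Rhodamine 110-tagged Ac-LKRR substrate (10 microM final) is added and fluorescence measured after 25 minutes.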

[8] = tested on: Zika virus NS2B-NS3 protease (linked construct); experiment: Confirmatory screen NINDS AMC qHTS for Zika virus inhibitors (AID 1347152); also: potency is read from the fitted curve at half-maximal effect; nearly all actives have a fitted effect of over 70% in size
In short: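 In this dose-response qHTS, AMC release from 10 microM Bz-Nle-KRR-AMC by 1 nM linked protease is measured over 15 minutes (about 20% conversion) at pH 8.0. Percent inhibition is fitted to a 4-parameter Hill curve.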

[9] = Confirmatory screen GU Rhodamine qHTS for Zika virus inhibitors qHTS (AID 1347157); also: potency is read from the fitted curve at half-maximal effect; nearly all actives have a fitted effect of over 70% in size
In short: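 A qHTS format was used, with compound concentrations ranging up to 114 microM. Each compound was preincubated with 25 nM NS2B-NS3 protease, and the substrate was then added at 1.5 microM. Curves were fitted with a 4-parameter Hill model.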

[10] = ZIKV-mCherry secondary qHTS for Zika virus inhibitors (AID 1347158); also: top concentration of the series differs between compounds
In short: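 Percent infection is the share of Hoechst-identified Vero nuclei with mCherry signal above 450 RFU (3 SD over negative controls). Cells were infected with recombinant ZIKV-mCherry at MOI 1 after compound addition and imaged 48–72 h later.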

[11] = tested on: Zika virus NS2B-NS3 protease (linked); experiment: 384 well plate NINDS AMC confirmatory qHTS for Zika virus inhibitors (AID 1347163); also: nearly all actives have a fitted effect of over 50% in size; also: potency is read from the fitted curve at half-maximal effect
In short: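 Fluorescence at 355/460 nm was read after 25 minutes of cleavage of 30 microM Ac-VKTGKR-AMC at room temperature, in the dark. Before substrate addition, compounds (up to 1 mM final) sat ~15 minutes with 5, 30 or 60 nM linked protease. Signals were normalized to no-enzyme and no-inhibitor wells.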

[12] = tested on: Zika virus NS2B-NS3 protease (unlinked complex); experiment: Confirmatory screen GU AMC qHTS for Zika virus inhibitors (AID 1347153);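 also: enzyme at 25 nM with substrate at 10 µM below its Km of 18.3 µM; potency is read from the fitted curve at half-maximal effect; nearly all actives have a fitted effect of over 70% in size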
In short: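 Noncovalent NS2B hydrophilic domain/NS3 protease complex (25 nM) in 10 mM Tris-HCl pH 8.0, 0.01% Tween 20 was preincubated 15 min at room temperature with compounds. Then 10 µM AMC substrate (Km 18.3 µM) was added; fluorescence was read over 15 min and fitted to a 4-parameter Hill equation.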

C=C1CC[C@H]2[C@@](C)(CCC(OC3OC(CO)C(O)C(O)C3O)[C@@]2(C)CO)C1C(=O)CC1=CCOC1=O (stereo not given in full)
Potency [1]: inactive | Potency [2]: inactive

O=C1C(Cl)=C(N2CCOCC2)C(=O)N1c1ccc(Cl)c(Cl)c1
Potency [1]: inactive | Potency [2]: inactive

C=C(CC/C=C(\C)C(=O)O)C1(O)CC=C(C)CC1 (stereo not given)
Potency [1]: inactive | Potency [2]: inactive

C/C=C(/C)C(=O)OC1CC(C)(C)CC2C3=CCC4C5(C)CCC(OC6OC(C)C(OC7OC(C(=O)O)C(O)C(OC8OC(CO)C(O)C(O)C8OC8OC(CO)C(O)C(O)C8O)C7O)C(O)C6O)C(C)(C)C5CCC4(C)C3(C)C(OC(=O)/C=C/C=C/C=C/CCC)C(OC(C)=O)C12CO (stereo not given)
outcome [1]: inactive [at 9.29 µM] | outcome [2]: inactive [at 9.29 µM]

COc1c2cc(c(O[C@@H]3O[C@H](CO)[C@@H](O)[C@H](O)[C@H]3O)c1OC)CCCCC(O)CCc1ccc(O)c-2c1 (stereo not given in full)
Potency [1]: inactive | Potency [2]: inactive

C[C@@H]1O[C@@H](O[C@H]2[C@H](O[C@H]3[C@H](O[C@H]4CC[C@@]5(C)C(CC[C@]6(C)C5CC=C5[C@@H]7CC(C)(C)C[C@@H](O)[C@]7(C)CC[C@]56C)C4(C)C)O[C@H](C(=O)O)[C@@H](O)[C@@H]3O)O[C@H](C(=O)O)[C@H](O)[C@@H]2O)[C@H](O)[C@H](O)[C@H]1O (stereo not given in full)
outcome [1]: inactive [at 9.29 µM] | outcome [2]: inactive [at 9.29 µM]

CC(=O)OC12CC(C)C(OC(=O)c3ccccc3)C1/C=C(/C)C(OC(=O)c1ccccc1)CC(=O)C(C)(C)/C=C/C(C)C2=O (stereo not given)
Potency [1]: inactive | Potency [2]: inactive | Potency [3]: inactive | Potency [4]: 6.31 µM (active) | Potency [5]: 7.08 µM (active) | Potency [6]: 3.68 µM (active) | Potency [7]: 35.5 µM (active)

O=C(/C=C/c1ccc(O)cc1)OC[C@@]1(O)C=C[C@@H]2C(C(=O)O)=CO[C@@H](O[C@@H]3O[C@H](CO)[C@@H](O)[C@H](O)[C@H]3O)[C@@H]21
Potency [1]: inactive | Potency [2]: inactive

CCc1nnc(NS(=O)(=O)c2ccc(NC(=S)NC(=O)/C=C/c3ccc(F)cc3)cc2)s1
Potency [1]: inactive | Potency [2]: inactive | Potency [3]: inactive | Potency [8]: 19.7 µM (active) | Potency [4]: 3.16 µM (active) | Potency [5]: 3.16 µM (active) | Potency [6]: 2.78 µM (active)

C=C1C(O)CC2C(C(=O)O)=COC(O[C@@H]3O[C@H](COC(=O)c4ccc(O)cc4)[C@@H](O)[C@H](O)[C@H]3O)C12 (stereo not given in full)
Potency [1]: inactive | Potency [2]: inactive

CC1CC(=O)C2=C(O1)OC1(C)CCC3C(C)(C)C4OC4C(=O)C3(C)C1C2 (stereo not given)
Potency [1]: inactive | Potency [2]: inactive

CC1(CO)CC(O)C2(C)CCC3(C)C(=CCC4C5(C=O)CCC(OC6OC(C(=O)O)C(O)C(O)C6OC6OC(C(=O)O)C(O)C(O)C6O)C(C)(C)C5CCC43C)C2C1 (stereo not given)
outcome [1]: inactive [at 9.29 µM] | outcome [2]: inactive [at 9.29 µM]

C=C1[C@H]2CCC3[C@]4(C)CCC[C@@](C)(C(=O)O)C4CC[C@]3(C2)[C@H]1OC(C)=O (stereo not given in full)
Potency [1]: inactive | Potency [2]: inactive

O=C1OC(c2ccc(O)cc2)C(O)=C1Cc1ccccc1 (stereo not given)
Potency [1]: inactive | Potency [2]: inactive

C=Cc1cc2oc(-c3ccc(O)c(F)c3)nc2cc1O
Potency [1]: inactive | Potency [2]: inactive

COc1cc(C(=O)OCC2=CCC3C(C(=O)O)=COC(O[C@@H]4O[C@H](CO)[C@@H](O)[C@H](O)[C@H]4O)C23)ccc1O (stereo not given in full)
Potency [1]: inactive | Potency [2]: inactive

COc1cccc(OC)c1-c1cc(C(=O)N[C@@H](CC(C)C)C(=O)O)nn1-c1ccnc2cc(Cl)ccc12
Potency [1]: inactive | Potency [2]: inactive | Potency [3]: inactive | Potency [9]: 17.5 µM (active) | Potency [10]: inactive | Potency [4]: 22.4 µM (active) | Potency [5]: 10 µM (active) | Potency [6]: 12.4 µM (active) | Potency [11]: 31.6 µM (active) | Potency [7]: inactive

Nc1nc2c(nc(Sc3ccc(Cl)cc3)n2[C@@H]2O[C@@H]3COP(=O)(O)O[C@H]3[C@H]2O)c(=O)[nH]1
Potency [1]: inactive | Potency [2]: inactive

COc1ccccc1Oc1c(NS(=O)(=O)c2ccc(C)cn2)nc(-c2ccncc2)nc1OC
Potency [1]: inactive | Potency [2]: inactive

CC(=O)NC(C(=O)OC1CCC(C)(C)C2CC=C3C(=O)OCC3C12C)C(C)C (stereo not given)
Potency [1]: inactive | Potency [2]: inactive

COC(=O)C1(C)CCCC2(C)c3ccc(C(C)C)cc3C(O)C(O)C12 (stereo not given)
Potency [1]: inactive | Potency [2]: inactive

C[C@@H]1C[C@@H](O)[C@@]23CO[C@]2(CO)C[C@@H](O)CC3[C@@]12CC(c1ccoc1)OC2=O (stereo not given in full)
Potency [1]: inactive | Potency [2]: inactive

COC(=O)C1=COC(OC2OC(CO)C(O)C(O)C2O)C2C(COC(=O)/C=C/c3ccc(O)c(O)c3)C(O)C(O)C12 (stereo not given)
Potency [1]: inactive | Potency [2]: inactive

COC(=O)c1[nH]c(=O)c2ccccc2c1-c1ccc[nH]1
Potency [1]: inactive | Potency [2]: inactive

CC1CCC2C(C)(C)[C@H](O)CC[C@]2(C)C12Cc1c(O)cc3c(c1O2)CN(C(CCC(=O)O)C(=O)O)C3=O (stereo not given in full)
Potency [1]: inactive | Potency [2]: inactive

O=C(Nc1ccccc1)Nc1ccc(-c2ccc(C(=O)C3CCCC3C(=O)O)cc2)cc1 (stereo not given)
Potency [1]: inactive | Potency [2]: inactive | Potency [3]: 55.5 µM (active) | Potency [8]: 27.8 µM (active) | Potency [12]: 35 µM (active) | Potency [4]: 5.01 µM (active) | Potency [5]: 3.55 µM (active) | Potency [6]: 3.93 µM (active) | Potency [11]: inactive | Potency [7]: 11.2 µM (active)

CC(C)CC(c1c(O)c(C=O)c(O)c(C=O)c1O)C1CCC(C)(O)C2CC(C(C)(C)O)CCC12C (stereo not given)
Potency [1]: inactive | Potency [2]: inactive | Potency [3]: inactive | Potency [5]: 5.01 µM (active) | Potency [6]: 3.41 µM (active) | Potency [11]: 50.1 µM (active) | Potency [7]: 15.8 µM (active)
